# According to PubChem BioAssay (EPA / NIEHS):
# Results filed as inconclusive are left out. The source made the active and inactive calls. Rule for the calls: active = hit-call score of the fitted dose curve at least 0.9, where 1 is the maximum; inconclusive = response in the unintended direction; inactive = score below 0.9.
# Columns and labels:
# [1] = target: Beta-2 adrenergic receptor (Homo sapiens) (UniProt P07550); assay: NVS_GPCR_hAdrb2: NovaScreen (NVS) G Protein-Coupled Receptor Assay for human Adrenergic, Beta 2 Receptor (Adrb2) (AID 2283261)
# Outline: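 Compounds screened in duplicate at 25 uM, then actives in concentration series. Human beta-2 receptor from CHO material, cell-free; radioligand displacement after 1 h measured by filtration and scintillation against DMSO baseline.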
# [2] = target: human Dopamine Receptor D2 (DRD2), DRD2 (gene 1813) (UniProt P14416); assay: NVS_GPCR_hDRD2s: NovaScreen (NVS) G Protein-Coupled Receptor Assay for human Dopamine Receptor D2 (DRD2) (AID 2283266)
# Outline: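 Test compound (25 uM, duplicate in the primary screen; concentration series at follow-up) competed with radioligand for human DRD2 in CHO-derived membrane protein. Filter-based scintillation counting was done 1.5 hours after dosing, with loss of signal analysed against DMSO.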
# [3] = target: D(1A) dopamine receptor (Homo sapiens) (UniProt P21728); assay: NVS_GPCR_hDRD1: NovaScreen (NVS) G Protein-Coupled Receptor Assay for human Dopamine Receptor D1 (DRD1) (AID 2283269)
# Procedure: NVS_GPCR_hDRD1 is a biochemical, single-readout assay that uses extracted gene-proteins from HEK293 in a cell-free assay. Measurements were taken 1 hour after chemical dosing in a 96-well plate.NVS_GPCR_hDRD1 is one of one assay component(s) measured or calculated from the NVS_GPCR_hDRD1 assay. It is designed to make measurements of radioligand binding, a form of binding reporter, as detected with scintillation counting signals by Filter-based radiodetection technology.Data from the assay component NVS_GPCR_hDRD1 was analyzed into 1 assay endpoint. This assay endpoint, NVS_GPCR_hDRD1, was analyzed in the positive analysis fitting direction relative to DMSO as the negative control and baseline of activity. Using a type of binding reporter, loss-of-signal activity can be used to understand changes in the binding as they relate to the gene DRD1. Furthermore, this assay endpoint can be referred to as a primary readout, because the performed assay has only produced 1 assay endpoint. To generalize the intended target to other relatable targets, this assay endpoint is annotated to the gpcr intended target family, where the subfamily is rhodopsin-like receptor.
# Binding assays used specific radioligands (tritiated, iodinated) with non-radioactive competitive displacement ligands in agonist or antagonist protocols (as indicated) and various reference compounds and inhibitors to titrate specific binding to receptors and transporters. Most enzyme assays (CYPs, kinases, phosphatases, proteases, HDACs) used recombinant protein and specific substrates (fluorescence mostly, some colorimetric and radioactive) and inhibitors, followed by a biochemical separation of substrate and product. All assays for the biochemical HTS were initially run in duplicate at a single concentration (10 uM for CYP450 assays and 25 uM for all others). […] Each assay was run with positive and negative controls, and concurrent controls on every plate. The follow-up (secondary) screen tested active chemical-pairs in concentration series, as well as a few additional assays not tested in the primary screen, some selected negative inactives, and several cases re-run in the concentration series for confirmatory purposes.
# [4] = target: human Adrenergic, Alpha 2A Receptor (Adra2A), ADRA2A (gene 150) (UniProt P08913); assay: NVS_GPCR_hAdra2A: NovaScreen (NVS) G Protein-Coupled Receptor Assay for human Adrenergic, Alpha 2A Receptor (Adra2A) (AID 2283257)
# Outline: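 Displacement of a specific radioligand from HT29 membrane protein was counted by filter scintillation after 1 h. Compounds were screened in duplicate at 25 uM, and actives were retested in concentration series. Fitting was positive-direction against DMSO.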
# [5] = target: human Adrenergic, Alpha 2c Receptor (Adra2C), ADRA2C (gene 152) (UniProt P18825); assay: NVS_GPCR_hAdra2C: NovaScreen (NVS) G Protein-Coupled Receptor Assay for human Adrenergic, Alpha 2c Receptor (Adra2C) (AID 2283259)
# Outline: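 Screened first in duplicate at 25 uM, with actives then run as concentration series. Membranes from Sf9 cells were exposed for 1 h, and displacement of radioligand was counted after filtration, using DMSO as baseline.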
# [6] = target: Type-1 angiotensin II receptor (Homo sapiens) (UniProt P30556); assay: NVS_GPCR_hAT1: NovaScreen (NVS) G Protein-Coupled Receptor Assay for human Angiotensin II receptor type 1 (AT1) (AID 2283263)
# Outline: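 Hits from a 25 uM duplicate screen (threshold e.g. 30% inhibition) were run in concentration-response with 50 uM top concentration. Displacement of specific radioligand from KAN-TS membrane preparations measured after 3 h by filter scintillation, DMSO as baseline.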
# [7] = target: human Adrenergic, Beta 1 Receptor (Adrb1), ADRB1 (gene 153) (UniProt P08588); assay: NVS_GPCR_hAdrb1: NovaScreen (NVS) G Protein-Coupled Receptor Assay for human Adrenergic, Beta 1 Receptor (Adrb1) (AID 2283258)
# Outline: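 Membranes/protein extracted from human neuroepithelioma cells, radioligand competition binding read by filtration and scintillation 2 h post-dose. Single 25 uM duplicate screen, then concentration-response follow-up; DMSO as negative control.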
# [8] = target: Muscarinic acetylcholine receptor M1 (Homo sapiens) (UniProt P11229); assay: NVS_GPCR_hM1: NovaScreen (NVS) G Protein-Coupled Receptor Assay for human Muscarinic, M1 Receptor (AID 2283270)
# Outline: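 Actives from a duplicate 25 uM single-point screen were retested in concentration series. Binding measured as displacement of a radioligand from CHO-derived receptor preparation, 1 h incubation, filtration and scintillation counting, analysed as signal loss against DMSO.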
# [9] = target: human Endothelin Receptor Type B (ETB), EDNRB (gene 1910) (UniProt P24530); assay: NVS_GPCR_hETB: NovaScreen (NVS) G Protein-Coupled Receptor Assay for human Endothelin Receptor Type B (ETB) (AID 2283267)
# Outline: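 Filter-based scintillation readout of radioligand displacement, 4 h, using membranes from human astrocytoma cells. Actives from a 25 uM duplicate screen were retested in concentration-response (top 50 uM) relative to DMSO baseline.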
# [10] = target: human Histamine 1 Receptor (H1), HRH1 (gene 3269) (UniProt P35367); assay: NVS_GPCR_hH1: NovaScreen (NVS) G Protein-Coupled Receptor Assay for human Histamine 1 Receptor (H1) (AID 2283268)
# Outline: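 Filter-based scintillation detection of radioligand binding to human H1, 1 h incubation; chemicals screened in duplicate at 25 uM, then concentration-response; signal loss relative to DMSO taken as activity.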
# Sequence of human Adrenergic, Beta 1 Receptor (Adrb1), ADRB1 (gene 153) (P08588 whole entry, looked up): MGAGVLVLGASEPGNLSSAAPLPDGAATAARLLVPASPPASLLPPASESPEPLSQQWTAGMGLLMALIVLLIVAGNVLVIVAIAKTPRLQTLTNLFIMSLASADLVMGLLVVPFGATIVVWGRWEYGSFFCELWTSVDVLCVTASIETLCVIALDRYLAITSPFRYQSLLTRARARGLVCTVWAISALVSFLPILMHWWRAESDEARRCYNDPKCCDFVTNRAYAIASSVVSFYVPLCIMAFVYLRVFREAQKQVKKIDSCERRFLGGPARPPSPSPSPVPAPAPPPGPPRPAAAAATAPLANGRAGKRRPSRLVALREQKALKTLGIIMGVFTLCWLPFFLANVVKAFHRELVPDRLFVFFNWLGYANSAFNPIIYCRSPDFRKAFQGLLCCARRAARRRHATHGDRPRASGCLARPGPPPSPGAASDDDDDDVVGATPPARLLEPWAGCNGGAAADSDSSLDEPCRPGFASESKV
# Sequence of D(1A) dopamine receptor (Homo sapiens) (P21728 whole entry, looked up): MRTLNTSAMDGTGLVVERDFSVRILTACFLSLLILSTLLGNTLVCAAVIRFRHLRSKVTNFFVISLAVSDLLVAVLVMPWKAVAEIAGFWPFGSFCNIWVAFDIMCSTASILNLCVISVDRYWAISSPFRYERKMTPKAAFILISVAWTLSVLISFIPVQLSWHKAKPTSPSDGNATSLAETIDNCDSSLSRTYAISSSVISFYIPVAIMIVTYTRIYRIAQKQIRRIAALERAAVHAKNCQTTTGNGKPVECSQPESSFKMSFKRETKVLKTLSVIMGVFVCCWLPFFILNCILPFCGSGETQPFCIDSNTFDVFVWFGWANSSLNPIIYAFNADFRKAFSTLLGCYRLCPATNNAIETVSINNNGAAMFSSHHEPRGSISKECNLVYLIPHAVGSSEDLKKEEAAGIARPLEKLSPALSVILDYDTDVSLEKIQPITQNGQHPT
# Sequence of human Adrenergic, Alpha 2c Receptor (Adra2C), ADRA2C (gene 152) (P18825 whole entry, looked up): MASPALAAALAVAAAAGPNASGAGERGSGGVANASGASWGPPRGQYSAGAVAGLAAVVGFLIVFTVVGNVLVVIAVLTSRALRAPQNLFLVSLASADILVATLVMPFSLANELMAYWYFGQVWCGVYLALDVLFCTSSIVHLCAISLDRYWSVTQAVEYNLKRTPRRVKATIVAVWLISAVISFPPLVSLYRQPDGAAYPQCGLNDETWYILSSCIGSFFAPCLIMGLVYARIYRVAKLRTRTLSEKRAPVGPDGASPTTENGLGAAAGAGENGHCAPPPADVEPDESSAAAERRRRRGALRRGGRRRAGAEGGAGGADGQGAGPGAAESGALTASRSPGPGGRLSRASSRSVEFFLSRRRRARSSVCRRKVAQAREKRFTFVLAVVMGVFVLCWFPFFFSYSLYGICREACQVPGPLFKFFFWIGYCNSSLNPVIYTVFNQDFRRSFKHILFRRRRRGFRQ
# Sequence of human Adrenergic, Alpha 2A Receptor (Adra2A), ADRA2A (gene 150) (P08913 whole entry, looked up): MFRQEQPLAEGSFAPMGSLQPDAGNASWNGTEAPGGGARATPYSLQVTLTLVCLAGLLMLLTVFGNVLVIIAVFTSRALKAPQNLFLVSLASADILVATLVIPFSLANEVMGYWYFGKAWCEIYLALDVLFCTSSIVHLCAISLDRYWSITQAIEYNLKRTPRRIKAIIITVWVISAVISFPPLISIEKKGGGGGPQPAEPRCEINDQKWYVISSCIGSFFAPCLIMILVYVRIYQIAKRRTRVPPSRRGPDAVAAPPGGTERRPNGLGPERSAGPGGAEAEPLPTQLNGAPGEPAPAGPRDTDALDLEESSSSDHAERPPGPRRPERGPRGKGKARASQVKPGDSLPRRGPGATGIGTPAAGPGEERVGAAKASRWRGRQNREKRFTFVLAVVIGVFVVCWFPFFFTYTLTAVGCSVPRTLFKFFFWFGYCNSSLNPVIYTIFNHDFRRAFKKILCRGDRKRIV
# Sequence of human Dopamine Receptor D2 (DRD2), DRD2 (gene 1813) (P14416 whole entry, looked up): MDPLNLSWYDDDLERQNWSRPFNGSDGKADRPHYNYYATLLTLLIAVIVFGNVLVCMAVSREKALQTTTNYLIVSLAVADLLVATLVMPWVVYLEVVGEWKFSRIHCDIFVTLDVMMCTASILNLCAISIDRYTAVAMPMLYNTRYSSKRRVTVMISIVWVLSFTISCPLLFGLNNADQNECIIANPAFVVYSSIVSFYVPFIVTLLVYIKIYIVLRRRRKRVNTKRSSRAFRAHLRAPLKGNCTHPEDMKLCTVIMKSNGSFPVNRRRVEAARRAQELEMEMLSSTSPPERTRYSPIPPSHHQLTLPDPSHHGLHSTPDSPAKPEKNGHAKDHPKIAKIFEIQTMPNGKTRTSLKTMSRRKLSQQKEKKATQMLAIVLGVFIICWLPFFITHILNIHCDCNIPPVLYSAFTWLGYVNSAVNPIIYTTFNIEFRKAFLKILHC
# Sequence of Type-1 angiotensin II receptor (Homo sapiens) (P30556 whole entry, looked up): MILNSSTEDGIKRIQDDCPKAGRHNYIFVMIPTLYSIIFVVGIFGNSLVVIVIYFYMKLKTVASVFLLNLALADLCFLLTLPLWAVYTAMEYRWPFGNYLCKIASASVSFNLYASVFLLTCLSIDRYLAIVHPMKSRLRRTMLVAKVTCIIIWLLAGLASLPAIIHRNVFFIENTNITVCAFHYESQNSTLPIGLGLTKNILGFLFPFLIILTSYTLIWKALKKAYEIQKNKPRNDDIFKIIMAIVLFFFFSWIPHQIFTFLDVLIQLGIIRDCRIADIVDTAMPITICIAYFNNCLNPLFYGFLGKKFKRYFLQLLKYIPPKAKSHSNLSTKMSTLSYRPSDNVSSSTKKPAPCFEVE
# Sequence of human Endothelin Receptor Type B (ETB), EDNRB (gene 1910) (P24530 whole entry, looked up): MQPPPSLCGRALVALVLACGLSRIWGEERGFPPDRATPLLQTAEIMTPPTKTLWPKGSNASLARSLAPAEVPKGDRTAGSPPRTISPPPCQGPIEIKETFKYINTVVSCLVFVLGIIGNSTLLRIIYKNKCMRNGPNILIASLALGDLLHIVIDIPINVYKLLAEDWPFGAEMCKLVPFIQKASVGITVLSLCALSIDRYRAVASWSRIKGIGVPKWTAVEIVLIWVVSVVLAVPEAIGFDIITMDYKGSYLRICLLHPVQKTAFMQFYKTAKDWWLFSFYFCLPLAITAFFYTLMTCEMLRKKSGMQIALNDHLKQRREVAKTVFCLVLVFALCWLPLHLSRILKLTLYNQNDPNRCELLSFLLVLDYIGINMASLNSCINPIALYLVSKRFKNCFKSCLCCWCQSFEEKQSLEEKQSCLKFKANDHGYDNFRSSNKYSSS
# Sequence of Muscarinic acetylcholine receptor M1 (Homo sapiens) (P11229 whole entry, looked up): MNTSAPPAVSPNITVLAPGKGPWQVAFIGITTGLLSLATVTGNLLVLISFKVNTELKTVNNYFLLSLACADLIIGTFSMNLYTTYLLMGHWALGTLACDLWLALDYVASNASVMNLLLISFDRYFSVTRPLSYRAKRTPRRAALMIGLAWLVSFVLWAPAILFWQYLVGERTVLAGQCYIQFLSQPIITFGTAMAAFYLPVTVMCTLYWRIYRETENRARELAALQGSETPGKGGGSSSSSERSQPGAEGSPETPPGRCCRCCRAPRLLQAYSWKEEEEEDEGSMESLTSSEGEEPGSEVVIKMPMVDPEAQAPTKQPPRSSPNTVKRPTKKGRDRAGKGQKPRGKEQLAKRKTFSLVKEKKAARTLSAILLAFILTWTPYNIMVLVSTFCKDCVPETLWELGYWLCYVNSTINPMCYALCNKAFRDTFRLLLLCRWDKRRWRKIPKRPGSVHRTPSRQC
# Sequence of human Histamine 1 Receptor (H1), HRH1 (gene 3269) (P35367 whole entry, looked up): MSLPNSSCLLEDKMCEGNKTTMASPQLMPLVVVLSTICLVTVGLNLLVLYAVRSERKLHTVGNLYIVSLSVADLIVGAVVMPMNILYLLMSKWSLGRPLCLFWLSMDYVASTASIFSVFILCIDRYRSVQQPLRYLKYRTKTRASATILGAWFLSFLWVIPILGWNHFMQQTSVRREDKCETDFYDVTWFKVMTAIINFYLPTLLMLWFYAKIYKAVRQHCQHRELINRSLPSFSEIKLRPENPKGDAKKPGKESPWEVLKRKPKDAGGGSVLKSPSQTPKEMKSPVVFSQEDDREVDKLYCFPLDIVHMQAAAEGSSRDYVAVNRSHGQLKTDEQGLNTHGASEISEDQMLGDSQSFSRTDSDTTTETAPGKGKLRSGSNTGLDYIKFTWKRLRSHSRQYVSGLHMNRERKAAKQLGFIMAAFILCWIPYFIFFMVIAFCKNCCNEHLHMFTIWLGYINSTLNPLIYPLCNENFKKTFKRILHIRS
# Sequence of Beta-2 adrenergic receptor (Homo sapiens) (P07550 whole entry, looked up): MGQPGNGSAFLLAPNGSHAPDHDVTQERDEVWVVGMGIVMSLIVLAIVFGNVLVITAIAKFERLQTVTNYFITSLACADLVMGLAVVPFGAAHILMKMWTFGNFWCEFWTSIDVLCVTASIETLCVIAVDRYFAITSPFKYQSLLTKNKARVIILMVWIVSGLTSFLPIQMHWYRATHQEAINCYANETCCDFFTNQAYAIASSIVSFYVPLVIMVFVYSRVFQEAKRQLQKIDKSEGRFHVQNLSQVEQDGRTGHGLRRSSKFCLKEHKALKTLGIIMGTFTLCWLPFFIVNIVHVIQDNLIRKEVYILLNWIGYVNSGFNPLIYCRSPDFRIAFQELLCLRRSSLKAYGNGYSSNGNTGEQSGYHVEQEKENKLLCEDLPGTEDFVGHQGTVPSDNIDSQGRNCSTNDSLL
compound,measurement,setting,value
ClC1=C(Cl)C2(Cl)C3C(Cl)C(Cl)CC3C1(Cl)C2(Cl)Cl (stereo not drawn),outcome,[1],inactive
same,outcome,[2],inactive
Nc1ccc([N+](=O)[O-])cc1Cl,outcome,[3],inactive
CSC(C)(C)C=NO,outcome,[4],inactive
same,outcome,[5],inactive
same,outcome,[6],inactive
same,outcome,[3],inactive
CC(Cc1ccc(OCC(=O)O)cc1)NCC(O)c1csc(C(F)(F)F)n1 (stereo not drawn),AC50,[4],25 µM (active)
Oc1ccccc1Br,outcome,[3],inactive
CCOP(=S)(Oc1ccc([N+](=O)[O-])cc1)c1ccccc1 (stereo not drawn),outcome,[7],inactive
same,outcome,[3],inactive
CC1(C)CN=C(NN=C(/C=C/c2ccc(C(F)(F)F)cc2)/C=C/c2ccc(C(F)(F)F)cc2)NC1,AC50,[5],8.95 µM (active)
same,AC50,[8],19.6 µM (active)
O=c1ssc(Cl)c1Cl,AC50,[3],1.21 µM (active)
CCCCN(CCCC)SN(C)C(=O)Oc1cccc2c1OC(C)(C)C2,outcome,[7],inactive
same,outcome,[9],inactive
same,outcome,[10],inactive
CCCCCCCc1ccc(O)cc1,outcome,[5],inactive
N#Cc1c(-c2ccc(Cl)cc2)[nH]c(C(F)(F)F)c1Br,outcome,[3],inactive
CC(C)Nc1ccc(Nc2ccccc2)cc1,AC50,[3],25 µM (active)
CCCN(CCC)c1c([N+](=O)[O-])cc(C(C)C)cc1[N+](=O)[O-],outcome,[7],inactive
same,outcome,[2],inactive
COP(N)(=S)OC,outcome,[3],inactive
